Among the data in PubChem BioAssay (NCI) are growth inhibition values, retold here.

The panel holds about 79,000 compounds, 15% with a hit somewhere; the sample as a whole holds those more often. Values without a mark were called inactive. Calls of active or inactive are those of the source. No stated cut-off is given here; in the data, active means growth inhibition above about 70%; inactive means the rest.

Experiment [1] in a line: NCI Yeast Anticancer Drug Screen. Data for the rad50 strain (AID 155).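 Further: 0% = growth of vehicle-only cultures of the same strain.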 The conditions noted are these: S. cerevisiae rad50 strain growth inhibition, active compounds read high. In outline:
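Genetically altered yeast (DNA repair pathway); compound treatment; growth inhibition vs vehicle ctrl.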

Experiment [2] is described as follows: NCI Yeast Anticancer Drug Screen. Data for the mec2-1 strain (AID 157). The settings on record: S. cerevisiae mec2-1 strain, active compounds read high. Put shortly:
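Test agents were screened against the mec2-1 yeast strain, with defined DNA repair or cell cycle alteration. Growth was scored as inhibition against vehicle-only controls.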

Experiment [3] can be described thus: NCI Yeast Anticancer Drug Screen. Data for the sgs1 mgt1 strain (AID 161).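 Further: 0% = growth of cultures given vehicle only.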 The conditions noted are these: S. cerevisiae sgs1 mgt1 strain, active compounds read high. Put shortly:
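Mutant yeast exposed to compound; growth scored against vehicle-only wells.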

Experiment [4] can be described thus: NCI Yeast Anticancer Drug Screen. Data for the cln2 rad14 strain (AID 165).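 Further: 0% = growth equal to vehicle treated cultures.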 The settings on record: S. cerevisiae cln2 rad14 strain, active compounds read high. Put shortly: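 Growth of compound-exposed yeast (cln2 rad14 genotype) measured and expressed as inhibition relative to vehicle.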
The nature of experiment [5]: NCI Yeast Anticancer Drug Screen. Data for the bub3 strain (AID 167). The settings on record: S. cerevisiae bub3 mutant strain, active compounds read high. Put shortly: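 Yeast carrying a defined mutation is treated with each compound, and growth is compared with that of vehicle-exposed cells to give inhibition.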
Experiment [6] is described as follows: NCI Yeast Anticancer Drug Screen. Data for the mlh1 rad18 strain (AID 175). The conditions noted are these: S. cerevisiae mlh1 rad18 strain growth inhibition, active compounds read high. Put shortly:
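In this whole-cell yeast screen, a strain with altered DNA damage repair is challenged with compound, and its growth is measured against matched vehicle-treated controls.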

Setting [7] is: at 5.0 µM (retest, dose inferred, filed as 0.5).
[8] abbreviates: at 50.0 µM (retest, dose inferred, filed as 5.0).

Take `CS/C([S-])=N/N=C/c1ccccn1.[Cl][Pt+]`: the growth inhibition in experiment [1] (setting [7]) was 1%; in experiment [1] (setting [8]), 58%; in experiment [1] (at 50.0 µM) it was 82.2% (active); in experiment [2] (setting [7]), 3%; in experiment [2] (setting [8]), 80% (active); in experiment [2] (at 50.0 µM), 38%. Further, the growth inhibition in experiment [3] (setting [7]) is 20%; in experiment [3] (setting [8]), 96% (active); in experiment [3] (at 50.0 µM), 89.6% (active); in experiment [4] (setting [7]) it was -3%; in experiment [4] (setting [8]), 29%; in experiment [4] (at 50.0 µM), 9.15%. Moreover, the growth inhibition in experiment [5] (setting [7]) was -4%; in experiment [5] (setting [8]) it was 77% (active); in experiment [5] (at 50.0 µM), 19.6%; in experiment [6] (setting [7]) it was 33%; in experiment [6] (setting [8]) it was 93% (active); in experiment [6] (at 50.0 µM), 64.2%.

For the compound `O=C(C1C(c2ccccc2)N1C(c1ccccc1)c1ccccc1)C1C(c2ccccc2)N1C(c1ccccc1)c1ccccc1` (configuration not stated), the growth inhibition in experiment [1] (setting [7]) was -3%; in experiment [1] (setting [8]), 50%; in experiment [1] (at 50.0 µM), 72.7% (active); in experiment [2] (setting [7]), 23%; in experiment [2] (setting [8]), 42%; in experiment [2] (at 50.0 µM) it was 54%. Moreover, the growth inhibition is -3% in experiment [3] (setting [7]); 77% (active) in experiment [3] (setting [8]); 58% in experiment [3] (at 50.0 µM); -17% in experiment [4] (setting [7]); 6% in experiment [4] (setting [8]); 24% in experiment [4] (at 50.0 µM). Further, the growth inhibition in experiment [5] (setting [7]) was -14%; in experiment [5] (setting [8]), 56%; in experiment [5] (at 50.0 µM) it was 63.9%; in experiment [6] (setting [7]), 7%; in experiment [6] (setting [8]), 80% (active); in experiment [6] (at 50.0 µM) it was 90.2% (active).

Take `CC(=O)O.CC(=O)[O-].CC(=O)[O-].[Co+3].[NH-]CC[NH-].[NH-]CC[NH-]`: the growth inhibition in experiment [1] (setting [7]) is -5%; in experiment [1] (setting [8]), 94% (active); in experiment [1] (at 50.0 µM), 23.3%; in experiment [2] (setting [7]) it was -5%; in experiment [2] (setting [8]), 98% (active); in experiment [2] (at 50.0 µM) it was 10.3%. The growth inhibition is 2% in experiment [3] (setting [7]); 97% (active) in experiment [3] (setting [8]); -3.35% in experiment [3] (at 50.0 µM); -4% in experiment [4] (setting [7]); 96% (active) in experiment [4] (setting [8]); 31.6% in experiment [4] (at 50.0 µM). In addition, the growth inhibition in experiment [5] (setting [7]) was 38%; in experiment [5] (setting [8]), 98% (active); in experiment [5] (at 50.0 µM) it was -1.65%; in experiment [6] (setting [7]) it was -7%; in experiment [6] (setting [8]) it was 97% (active); in experiment [6] (at 50.0 µM), 4.05%.

On to `S=P(Nc1ccccc1)(Oc1ccccc1)c1ccccc1` (configuration not stated), for which the growth inhibition in experiment [1] (setting [7]) is -1%; in experiment [1] (setting [8]), 90% (active); in experiment [1] (at 50.0 µM), 93.8% (active); in experiment [2] (setting [7]) it was 5%; in experiment [2] (setting [8]) it was 91% (active); in experiment [2] (at 50.0 µM), 94.5% (active). In addition, the growth inhibition in experiment [3] (setting [7]) was 3%; in experiment [3] (setting [8]), 90% (active); in experiment [3] (at 50.0 µM) it was 93.3% (active); in experiment [4] (setting [7]), -1%; in experiment [4] (setting [8]), 87% (active); in experiment [4] (at 50.0 µM) it was 91% (active). For the same compound, the growth inhibition in experiment [5] (setting [7]) is 1%; in experiment [5] (setting [8]), 88% (active); in experiment [5] (at 50.0 µM), 92.4% (active); in experiment [6] (setting [7]), 6%; in experiment [6] (setting [8]) it was 88% (active); in experiment [6] (at 50.0 µM) it was 92.7% (active).

Regarding `Oc1c(-c2ccccc2)cc(-[n+]2c(-c3ccccc3)cc(-c3ccccc3)cc2-c2ccccc2)cc1-c1ccccc1`, the growth inhibition is 97% (active) in experiment [1] (setting [7]); 99% (active) in experiment [1] (setting [8]); 91.7% (active) in experiment [1] (at 50.0 µM); 98% (active) in experiment [2] (setting [7]); 99% (active) in experiment [2] (setting [8]); 92.7% (active) in experiment [2] (at 50.0 µM). Besides, the growth inhibition in experiment [3] (setting [7]) is 98% (active); in experiment [3] (setting [8]) it was 99% (active); in experiment [3] (at 50.0 µM) it was 89.6% (active); in experiment [4] (setting [7]), 98% (active); in experiment [4] (setting [8]) it was 98% (active); in experiment [4] (at 50.0 µM), 89.8% (active). The growth inhibition is 99% (active) in experiment [5] (setting [7]); 99% (active) in experiment [5] (setting [8]); 89.8% (active) in experiment [5] (at 50.0 µM); 98% (active) in experiment [6] (setting [7]); 99% (active) in experiment [6] (setting [8]); 91.5% (active) in experiment [6] (at 50.0 µM).

Consider `COc1ccc2c3c(c4cc(OC)c(OC)cc4c2c1)C[C@H]1CCCCN1C3`, for which the growth inhibition was 99% (active) in experiment [1] (setting [7]); 99% (active) in experiment [1] (setting [8]); 92.6% (active) in experiment [1] (at 50.0 µM); 99% (active) in experiment [2] (setting [7]); 100% (active) in experiment [2] (setting [8]); 94.2% (active) in experiment [2] (at 50.0 µM). In addition, the growth inhibition in experiment [3] (setting [7]) was 99% (active); in experiment [3] (setting [8]) it was 99% (active); in experiment [3] (at 50.0 µM) it was 93.8% (active); in experiment [4] (setting [7]) it was 99% (active); in experiment [4] (setting [8]) it was 99% (active); in experiment [4] (at 50.0 µM), 92.5% (active). In addition, the growth inhibition in experiment [5] (setting [7]) was 99% (active); in experiment [5] (setting [8]), 99% (active); in experiment [5] (at 50.0 µM), 93.2% (active); in experiment [6] (setting [7]), 99% (active); in experiment [6] (setting [8]), 99% (active); in experiment [6] (at 50.0 µM), 93% (active).

As for `COC(=O)[C@@]12OC[C@]34[C@H]([C@@H](O)[C@@H]1O)[C@@]1(C)CC(=O)C(O)=C(C)[C@@H]1C[C@H]3OC(=O)[C@H](OC(=O)/C=C(\C)C(C)C)[C@@H]24`, the growth inhibition is 96% (active) in experiment [1] (setting [7]); 99% (active) in experiment [1] (setting [8]); 91.5% (active) in experiment [1] (at 50.0 µM); 95% (active) in experiment [2] (setting [7]); 100% (active) in experiment [2] (setting [8]); 93.7% (active) in experiment [2] (at 50.0 µM). In addition, the growth inhibition in experiment [3] (setting [7]) was 96% (active); in experiment [3] (setting [8]), 99% (active); in experiment [3] (at 50.0 µM) it was 93% (active); in experiment [4] (setting [7]), 96% (active); in experiment [4] (setting [8]), 99% (active); in experiment [4] (at 50.0 µM) it was 90.8% (active). Moreover, the growth inhibition in experiment [5] (setting [7]) is 93% (active); in experiment [5] (setting [8]), 99% (active); in experiment [5] (at 50.0 µM), 91.5% (active); in experiment [6] (setting [7]), 97% (active); in experiment [6] (setting [8]), 99% (active); in experiment [6] (at 50.0 µM), 92% (active).

With `O=CNc1ccccc1.[Hg]`, the growth inhibition in experiment [1] (setting [7]) is 98% (active); in experiment [1] (setting [8]), 98% (active); in experiment [1] (at 50.0 µM), 99.7% (active); in experiment [2] (setting [7]), 99% (active); in experiment [2] (setting [8]) it was 99% (active); in experiment [2] (at 50.0 µM), 99.6% (active). The growth inhibition in experiment [3] (setting [7]) was 99% (active); in experiment [3] (setting [8]) it was 98% (active); in experiment [3] (at 50.0 µM) it was 99.4% (active); in experiment [4] (setting [7]), 99% (active); in experiment [4] (setting [8]), 98% (active); in experiment [4] (at 50.0 µM), 99.3% (active). In addition, the growth inhibition in experiment [5] (setting [7]) is 99% (active); in experiment [5] (setting [8]) it was 98% (active); in experiment [5] (at 50.0 µM), 99.5% (active); in experiment [6] (setting [7]), 98% (active); in experiment [6] (setting [8]), 98% (active); in experiment [6] (at 50.0 µM), 99.4% (active).

Regarding `[C-]#[O+].[C-]#[O+].[Ir].[O-]c1ccc2ccccc2c1N=Nc1ccccc1`, the growth inhibition is -4% in experiment [1] (setting [7]); -4% in experiment [1] (setting [8]); 74.5% (active) in experiment [1] (at 50.0 µM); -11% in experiment [2] (setting [7]); -11% in experiment [2] (setting [8]); 69.5% in experiment [2] (at 50.0 µM). The growth inhibition was 15% in experiment [3] (setting [7]); 15% in experiment [3] (setting [8]); 62.1% in experiment [3] (at 50.0 µM); -2% in experiment [4] (setting [7]); -2% in experiment [4] (setting [8]); 50.7% in experiment [4] (at 50.0 µM). Further, the growth inhibition is -20% in experiment [5] (setting [7]); -20% in experiment [5] (setting [8]); 55.1% in experiment [5] (at 50.0 µM); -18% in experiment [6] (setting [7]); -18% in experiment [6] (setting [8]); 69.5% in experiment [6] (at 50.0 µM).
